Results as given in the supplement of paper PMC8866396.
± gives the standard deviation of the averaged measurements.

Legend:
IL-6-GFP PC-9GR = assay: cell viability (CCK-8 OD) relative to DMSO control (fraction of control); higher = more viable cells; conditions: compound concentration: 10 uM; treatment time: 48 h
In short: (§1)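 PC-9 and PC-9GR lung cancer cells expressing lentiviral IL-6-GFP were plated at 3000 cells/well in 96-well plates and treated for 48 h with each library compound at a final 10 μM. Viability was determined by CCK-8 absorbance as a ratio of each well's optical density to the vehicle control well.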

IL-6-GFP PC-9 = assay: as above; conditions: compound concentration: 10 uM; treatment time: 48 h
In short: as §1

| Compound | cell viability (IL-6-GFP PC-9GR) | cell viability (IL-6-GFP PC-9) |
| --- | --- | --- |
| Nc1nc(F)nc2c1ncn2C1OC(COP(=O)(O)O)C(O)C1O (stereo not drawn) [Fludarabine Phosphate] | 0.174 ± 0.083 | 0.206 ± 0.052 |
| CCC1/C=C(\C)CC(C)CC(OC)C2OC(O)(C(=O)C(=O)N3CCCCC3C(=O)OC(/C(C)=C/C3CCC(Cl)C(OC)C3)C(C)C(O)CC1=O)C(C)CC2OC (stereo not drawn) [Pimecrolimus] | 1 ± 0.18 | 1.02 ± 0.071 |
| CCCCCCCCCCCC1=C(O)C(=O)C=C(O)C1=O [Embelin] | 0.858 ± 0.075 | 1.12 ± 0.44 |
| CC(C)c1c(C(=O)Nc2ccccc2)c(-c2ccccc2)c(-c2ccc(F)cc2)n1CCC(O)CC(O)CC(=O)O (stereo not drawn) [atorvastatin] | 0.904 ± 0.21 | 0.866 ± 0.015 |
| COc1ccc(-c2ccc3cc(C(=O)O)ccc3c2)cc1C12CC3CC(CC(C3)C1)C2 [Adapalene] | 1.15 ± 0.15 | 0.765 ± 0.3 |
| O=C(/C=C/C=C/c1ccc2c(c1)OCO2)N1CCCCC1 [Piperine] | 1.33 ± 0.093 | 1.47 ± 0.33 |
| CC(=O)OC1(C(C)=O)CCC2C3C=C(Cl)C4=CC(=O)C5CC5C4(C)C3CCC21C (stereo not drawn) [Cyproterone Acetate] | 1.13 ± 0.092 | 1.2 ± 0.092 |
| O=S1(=O)CCN(CN2CCS(=O)(=O)NC2)CN1 [Taurolidine] | 1.22 ± 0.27 | 1.234 ± 0.011 |
| CC(C)(C#N)c1cc(Cn2cncn2)cc(C(C)(C)C#N)c1 [Anastrozole] | 1.15 ± 0.045 | 1.01 ± 0.078 |
| CC1CC2C3CC(F)C4=CC(=O)C=CC4(C)C3(F)C(O)CC2(C)C1(OC(=O)c1ccco1)C(=O)SCF (stereo not drawn) [fluticasone furoate] | 0.711 ± 0.089 | 0.961 ± 0.27 |
| COc1ccc2c(c1)nc(S(=O)Cc1ncc(C)c(OC)c1C)[n]2[Na] (stereo not drawn) [Omeprazole Sodium] | 0.872 ± 0.13 | 0.963 ± 0.16 |
| COC(=O)c1cc(OC)c2c(c1-c1c(C(=O)OC)cc(OC)c3c1OCO3)OCO2 [Bifendate] | 1.19 ± 0.22 | 1.25 ± 0.027 |
| CC#CC(=O)N1CCCC1c1nc(-c2ccc(C(=O)Nc3ccccn3)cc2)c2c(N)nccn12 (stereo not drawn) [Acalabrutinib (ACP-196)] | 1.04 ± 0.36 | 0.78 ± 0.084 |
| COC(=O)NC(C(=O)N1CCCC1c1ncc(-c2ccc3c(c2)OC(c2ccccc2)n2c-3cc3cc(-c4cnc(C5CCCN5C(=O)C(NC(=O)OC)C(C)C)[nH]4)ccc32)[nH]1)C(C)C (stereo not drawn) [Elbasvir] | 0.497 ± 0.03 | 0.809 ± 0.035 |
| C=CC(=O)Nc1cc(Nc2nccc(-c3cn(C)c4ccccc34)n2)c(OC)cc1N(C)CCN(C)C.CS(=O)(=O)O [Osimertinib mesylate] | 0.206 ± 0.046 | 0.298 ± 0.12 |
| CCc1ccc(Cc2ccc3c(c2)C2(OC3)OC(CO)C(O)C(O)C2O)cc1.O (stereo not drawn) [Tofogliflozin(CSG 452)] | 0.92 ± 0.21 | 1.02 ± 0.25 |
| COc1cc2ncnc(Nc3ccc(F)c(Cl)c3)c2cc1NC(=O)/C=C/CN1CCCCC1 | 0.477 ± 0.02 | 0.443 ± 0.033 |
| COc1cc(Nc2c(C#N)cnc3cc(OCCCN4CCN(C)CC4)c(OC)cc23)c(Cl)cc1Cl [Bosutinib (SKI-606)] | 0.448 ± 0.011 | 0.429 ± 0.064 |
| CC(=O)Nc1ccc(OC(=O)c2ccccc2OC(C)=O)cc1 [Benorylate] | 1.54 ± 0.41 | 1.13 ± 0.046 |
| O=c1oc2cc(O)ccc2s1 [Tioxolone] | 1.06 ± 0.041 | 1.121 ± 0.0078 |
| CN(C)c1nc(N(C)C)nc(N(C)C)n1 [Altretamine] | 1.25 ± 0.047 | 1.06 ± 0.036 |
| Nc1nc(=O)c2c([nH]1)NCC(CNc1ccc(C(=O)NC(CCC(=O)[O-])C(=O)[O-])cc1)N2C=O.O.O.O.O.O.[Ca+2] (stereo not drawn) [Leucovorin Calcium Pentahydrate] | 1.25 ± 0.17 | 1.16 ± 0.28 |

| Compound | cell viability (IL-6-GFP PC-9GR) | cell viability (IL-6-GFP PC-9) |
| --- | --- | --- |
| CS(=O)(=O)c1ccc(C(=O)Nc2ccc(Cl)c(-c3ccccn3)c2)c(Cl)c1 [Vismodegib (GDC-0449)] | 1.05 ± 0.072 | 0.311 ± 0.32 |
| CC(C)Cc1ccc(C(C)C(=O)OCc2ccccn2)cc1 (stereo not drawn) [Ibuprofen piconol] | 1.43 ± 0.54 | 1.17 ± 0.096 |
| CC(=O)Nc1ccc(CC(=O)O)cc1 [Actarit] | 1.61 ± 0.35 | 1.15 ± 0.07 |
| Cn1c(=O)cc(N2CCCC(N)C2)n(Cc2cc(F)ccc2C#N)c1=O.O=C(O)CCC(=O)O (stereo not drawn) [Trelagliptin succinate] | 0.825 ± 0.15 | 1.07 ± 0.15 |
| COc1ccc2cc1Oc1ccc(cc1)CC1c3c(cc4c(c3Oc3cc5c(cc3OC)CCN(C)C5C2)OCO4)CCN1C (stereo not drawn) [Cepharanthine] | 0.8242 ± 0.0069 | 0.73 ± 0.15 |
| CCOC(=O)c1ccc(OC(=O)CCCCCNC(=N)N)cc1.CS(=O)(=O)O [Gabexate Mesylate] | 1.14 ± 0.069 | 0.801 ± 0.071 |
| Nc1nc(Cl)nc2c1ncn2C1CC(O)C(CO)O1 (stereo not drawn) [Cladribine] | 0.941 ± 0.059 | 0.762 ± 0.076 |
| CN(C)N=Nc1[nH]cnc1C(N)=O [Dacarbazine] | 0.95 ± 0.14 | 0.8338 ± 0.005 |
| CC(C)Cc1ccc(C(C)C(=O)O)cc1.NCCCCC(N)C(=O)O (stereo not drawn) [Ibuprofen Lysine] | 1.28 ± 0.21 | 1.25 ± 0.29 |
| O=C(OCCOCCO)c1ccccc1Nc1cccc(C(F)(F)F)c1 [Etofenamate] | 1.01 ± 0.29 | 1.24 ± 0.13 |
| Nc1ncn(C2OC(CO)C(O)C2O)c(=O)n1 (stereo not drawn) [Azacitidine] | 1.04 ± 0.077 | 0.895 ± 0.15 |
| OCC1OC(c2ccc(F)c(Cc3cc4ccccc4s3)c2)C(O)C(O)C1O (stereo not drawn) [Ipragliflozin (ASP1941)] | 0.779 ± 0.068 | 1.06 ± 0.12 |
| Cn1c(=O)cc(N2CCCC(N)C2)n(Cc2ccccc2C#N)c1=O (stereo not drawn) [Alogliptin(SYK-322)benzoate] | 0.986 ± 0.057 | 1.05 ± 0.088 |
| Cc1nccn1CC1CCc2c(c3ccccc3n2C)C1=O.Cl (stereo not drawn) [Ondansetron HCl] | 1.24 ± 0.19 | 1.18 ± 0.093 |
| CC(OC1OCCN(Cc2n[nH]c(=O)[nH]2)C1c1ccc(F)cc1)c1cc(C(F)(F)F)cc(C(F)(F)F)c1 (stereo not drawn) [Aprepitant] | 1.01 ± 0.071 | 0.767 ± 0.041 |
| C=C1C(=O)OC2C1CCC(=C)C1CCC(=C)C12 (stereo not drawn) [Dehydrocostus Lactone] | 0.75 ± 0.052 | 0.808 ± 0.077 |
| CCC1(O)C(=O)OCc2c1cc1n(c2=O)Cc2cc3cc(O)ccc3nc2-1 (stereo not drawn) [Hydroxy Camptothecine] | 0.38 ± 0.2 | 0.404 ± 0.042 |
| Cn1c(=O)cc(N2CCCC(N)C2)n(Cc2ccccc2C#N)c1=O (stereo not drawn) [Alogliptin] | 0.0419 ± 0.21 | 1.29 ± 0.11 |
| Cc1cnc(NC(=O)C2=C(O)c3ccccc3S(=O)(=O)N2C)s1 [Meloxicam] | 1.2096 ± 0.0007 | 1.4 ± 0.41 |
| CNCc1ccc(-c2[nH]c3cc(F)cc4c3c2CCNC4=O)cc1.O=P(O)(O)O | 0.93 ± 0.16 | 1.05 ± 0.15 |
| O=S(=O)([O-])CCS.[Na+] [Mesna] | 1.23 ± 0.2 | 0.95 ± 0.07 |
| CCS(=O)(=O)N1CC(CC#N)(n2cc(-c3ncnc4[nH]ccc34)cn2)C1.O=P(O)(O)O [Baricitinib phosphate] | 0.391 ± 0.7 | 1.0937 ± 7.8e-05 |

| Compound | cell viability (IL-6-GFP PC-9GR) | cell viability (IL-6-GFP PC-9) |
| --- | --- | --- |
| CC(=O)Nc1ccccc1 [Acetanilide] | 1.31 ± 0.19 | 1.24 ± 0.12 |
| CC(C(=O)O)c1ccc(-c2ccccc2)c(F)c1 (stereo not drawn) [Flurbiprofen] | 1.04 ± 0.39 | 0.9552 ± 0.0084 |
| Cl.Nc1ccn(C2OC(CO)C(O)C2(F)F)c(=O)n1 (stereo not drawn) [Gemcitabine HCl] | 0.596 ± 0.012 | 0.566 ± 0.046 |
| NC(CCC(=O)NC(CS)C(=O)NCC(=O)O)C(=O)O (stereo not drawn) [Glutathione] | 1.06 ± 0.11 | 1.1 ± 0.15 |
| CCOc1ccccc1OCCNC(C)Cc1ccc(OC)c(S(N)(=O)=O)c1 (stereo not drawn) [Tamsulosin] | 1.37 ± 0.042 | 1.316 ± 0.0058 |
| O=C(O)CCC(=O)c1ccc(-c2ccccc2)cc1 [Fenbufen] | 1 ± 0.06 | 1.08 ± 0.12 |
| O.S=c1nc[nH]c2nc[nH]c12 [6-Mercaptopurine (6-MP) Monohydrate] | 0.92 ± 0.11 | 0.978 ± 0.19 |
| Cn1cnc2c(F)c(Nc3ccc(Br)cc3F)c(C(=O)NOCCO)cc21 | 0.812 ± 0.043 | 1.2 ± 0.19 |
| COc1ccc(C2OCC3C(c4cc(OC)c(OC)c(OC)c4)OCC23)cc1OC (stereo not drawn) [Magnolin] | 0.791 ± 0.087 | 1.08 ± 0.081 |
| CCOc1ccc(Cc2cc(C34OCC(CO)(O3)C(O)C(O)C4O)ccc2Cl)cc1 (stereo not drawn) [Ertugliflozin] | 1.43 ± 0.46 | 0.987 ± 0.16 |
| CCS(=O)(=O)O.COC(=O)c1ccc2c(c1)NC(=O)/C2=C(\Nc1ccc(N(C)C(=O)CN2CCN(C)CC2)cc1)c1ccccc1 [Nintedanib Ethanesulfonate Salt] | 0.8 ± 0.075 | 0.782 ± 0.023 |
| NC1CCCCC1N.O=C([O-])C(=O)[O-].[Pt+2] (stereo not drawn) [Oxaliplatin] | 0.678 ± 0.016 | 1.2 ± 0.099 |
| O=c1cc[nH]c(=O)[nH]1 [Uracil] | 0.909 ± 0.021 | 0.701 ± 0.11 |
| Cc1cccn2c(=O)c(-c3nnn[n-]3)cnc12.[K+] [Pemirolast potassium] | 1.24 ± 0.25 | 1.23 ± 0.31 |
| CC(C)=CCC/C(C)=C/CC/C(C)=C/CCC(=O)OC/C=C(\C)CCC=C(C)C [Gefarnate] | 0.851 ± 0.023 | 1.06 ± 0.17 |
| CC(N)c1ccc(C(=O)Nc2ccnc3[nH]ccc23)cc1.Cl.Cl (stereo not drawn) | 0.973 ± 0.42 | 0.74 ± 0.23 |
| N.N.O=C([O-])C1(C(=O)[O-])CCC1.[Pt+2] [Carboplatin] | 1.19 ± 0.012 | 1.12 ± 0.074 |
| CS(=O)(=O)n1cc2c(n1)CN(C1COC(c3cc(F)ccc3F)C(N)C1)C2 (stereo not drawn) [Omarigliptin (MK-3102)] | 0.931 ± 0.14 | 1.02 ± 0.25 |
| COC(=O)NC(C(=O)N1CCCC1c1ncc(-c2ccc(-c3ccc(-c4cnc(C5CCCN5C(=O)C(NC(=O)OC)C(C)C)[nH]4)cc3)cc2)[nH]1)C(C)C (stereo not drawn) | 1.41 ± 0.14 | 1.18 ± 0.11 |
| COc1ccc2cc(C(C)C(=O)[O-])ccc2c1.[Na+] (stereo not drawn) [Naproxen Sodium] | 1.36 ± 0.035 | 1.16 ± 0.16 |
